FBW7 act: human FBW7 E3 ligase activation, primary screen; Q969H0; AID 1259310; normalized activity (activation), % at 26.1 µM; AlphaScreen FBW7–phospho-cyclin E peptide binding, activator screen; 650,000 compounds, 0.13% hits; in the data active means normalized activity above about 1.9%;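 further: purified mutant Fbw7 with reduced substrate affinity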
Target sequence (Q969H0 whole entry, looked up): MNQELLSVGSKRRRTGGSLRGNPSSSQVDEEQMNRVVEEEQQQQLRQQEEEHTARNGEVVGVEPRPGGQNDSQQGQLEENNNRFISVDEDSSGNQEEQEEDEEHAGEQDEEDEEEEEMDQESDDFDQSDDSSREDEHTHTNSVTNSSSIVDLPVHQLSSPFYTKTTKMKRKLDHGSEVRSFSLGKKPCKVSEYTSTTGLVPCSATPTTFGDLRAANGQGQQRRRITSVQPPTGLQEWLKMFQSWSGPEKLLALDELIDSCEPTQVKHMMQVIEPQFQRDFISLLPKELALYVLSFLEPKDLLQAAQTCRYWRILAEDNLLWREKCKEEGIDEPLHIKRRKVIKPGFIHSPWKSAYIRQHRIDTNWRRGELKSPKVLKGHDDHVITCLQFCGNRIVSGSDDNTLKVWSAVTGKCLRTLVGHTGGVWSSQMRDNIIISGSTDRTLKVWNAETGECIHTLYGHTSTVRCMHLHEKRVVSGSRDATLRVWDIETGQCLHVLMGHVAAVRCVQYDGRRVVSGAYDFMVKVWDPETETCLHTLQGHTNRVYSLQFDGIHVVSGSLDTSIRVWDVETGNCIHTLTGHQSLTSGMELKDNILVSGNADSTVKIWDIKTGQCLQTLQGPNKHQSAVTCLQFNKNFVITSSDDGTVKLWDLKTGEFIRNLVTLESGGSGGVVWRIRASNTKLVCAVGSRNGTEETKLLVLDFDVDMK
GPR151 ag: human GPR151 activation; activation, % at 11.2 µM; AID 1508602; PathHunter beta-arrestin GPR151 cells, luminescence; Q8TDV0; 650,000 compounds, 1% hits; in the data active means activation above about 4.9%
TEAD-YAP block: TEAD-YAP interaction inhibition. HEK-TIYL cells, TEAD-Gal4/YAP UAS-luciferase luminescence. inhibition, % at 9.12 µM. 640,000 compounds, 1.4% hits; in the data active means inhibition above about 32%
MITF inh: human MITF inhibition, primary screen. O75030. AlphaScreen MITF homodimerization, bead proximity signal. inhibition, % at 2.6 µM. 650,000 compounds, 0.91% hits; in the data active means inhibition above about 50%
MITF confirm: human MITF inhibition, confirmation | AlphaScreen MITF homodimerization, biotin/His-MITF beads | shares compounds with MITF inh | 4,700 compounds, 16% hits | inhibition, % at 2.6 µM;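 active means inhibition above a cutoff derived from the DMSO control wells, cut at about 28% in these data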;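 further: inhibitors lower the bead chemiluminescence by keeping MITF from dimerizing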
AlphaScreen DR: AlphaScreen optical interference, dose response counter-screen. 480 compounds, 6% hits. IC50, µM. shares compounds with MITF inh. AlphaScreen optical interference counterscreen, cell-free; call rule not given here
AS interf ctr: AlphaScreen optical interference, counter-screen; shares compounds with MITF inh; LysRS AlphaScreen counterscreen, signal interference, triplicate; inhibition, % at 2.6 µM; 4,700 compounds, 7.6% hits; AID 1259376;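 active means inhibition above a cutoff derived from the DMSO control wells, cut at about 30% in these data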
Of the large screens only hits and unclear results are named; the others gave an inactive call (follow-up assays come after a bar, where shown). Only some compounds are listed: those with a hit (about 3.5% of all), similar ones and a draw of the others.

Cc1cnc(Nc2ccncn2)nc1NCc1nc2ccccc2[nH]1	none
COc1ccc(C(C)=O)cc1CSc1nc(Nc2ccc(F)cc2)c2ccccc2n1	none
Cc1cc(O)c(C(=O)/C=C/c2ccccc2Br)c(=O)o1	none
CN(C)/C=C/C=C/C(=O)C1CCC/C(=C\C=C\N(C)C)C1=O (stereo not given)	MITF inh 70 | MITF confirm 63 | AlphaScreen DR inactive | AS interf ctr inactive
O=C(O)CSc1nnc(-c2ccc3c(c2)OCO3)o1	none
Cc1cc(OCC(=O)Nc2ccc3oc(-c4cccnc4)nc3c2)cc(C)c1Cl	none
Cc1cc(C)cc(-n2cnc3cc(C(=O)NCc4ccc5c(c4)OCO5)ccc32)c1	none
OC1CCN(Cc2cccc(F)c2)CC1	none
O=C(NCc1cccs1)c1nn2c(C(F)(F)F)cc(-c3ccco3)nc2c1Br	MITF inh 78 | MITF confirm inactive | AS interf ctr inactive
CCC(C)NCCOCCOc1ccc(C)cc1OC (stereo not given)	MITF inh 53.9 | MITF confirm inactive | AS interf ctr inactive
Cn1c(SCC(=O)O)nnc1-c1cnccn1	MITF inh 61.2 | MITF confirm inactive | AS interf ctr inactive
O=C(O)C1=NN(c2ccccn2)C(=O)CC1	MITF inh 77 | MITF confirm inactive | AS interf ctr 100
Cc1ccc(CSc2nc3ccsc3c(=O)n2Cc2ccc(C)cc2)cc1	none
Cc1ccc(-n2ncc3c(=O)n(CC(=O)NCc4ccc5c(c4)OCO5)cnc32)cc1C	none
C=CCc1cc(OC)ccc1OCCN1CCN(C)CC1	MITF inh 67 | MITF confirm inactive | AS interf ctr inactive
CCOC(=O)c1oc2ccc(O)c(CN(C)C)c2c1C	none
O=C1CSC(=O)N1CC(O)COc1cccc2ccccc12 (stereo not given)	MITF inh 89 | MITF confirm inactive | AS interf ctr inactive
Cc1[nH]n(-c2cccc(Cl)c2)c(=O)c1C=Nc1ccc(Cl)c(N=Cc2c(C)[nH]n(-c3cccc(Cl)c3)c2=O)c1	none
O=C(C1=C(O)C(=O)N(c2ccccc2)C1c1ccccc1)c1cccs1 (stereo not given)	none
O=C(c1ccc(-c2ccccc2)cc1)N1CCN(Cc2cccc(F)c2)CC1	MITF inh 64.3 | MITF confirm inactive | AS interf ctr inactive
Cn1c(CN2CCN(C(=O)c3cc(=O)c4ccccc4o3)CC2)nc2ccccc21	MITF inh 86 | MITF confirm inactive | AS interf ctr inactive
O=C(COC(=O)/C=C/c1ccco1)COC(=O)/C=C/c1ccco1	MITF inh 78 | MITF confirm 63 | AlphaScreen DR inactive | AS interf ctr inactive
Cc1nc(NCC(C)C)c2c3c(sc2n1)CCCC3	MITF inh 52 | MITF confirm inactive | AS interf ctr inactive
Cc1cccc(-n2ncc3c(N4CCN(c5ccccc5)CC4)ncnc32)c1	none
COc1ccc(-c2ccc(C)c(NC(=O)c3c(OC)cccc3OC)c2)nn1	none
CCCS(=O)(=O)NCCn1ncc2c(NCCc3ccccc3)ncnc21	none
C/C=C(\C)CN1C[C@H](Sc2ccccn2)C[C@H]1C(=O)N(C)C	none
C=C(C)CN(CC)C(=O)C1CCN(Cc2cc(OC)c(OC)c(OC)c2)CC1	MITF inh 56 | MITF confirm inactive | AS interf ctr inactive
Cc1ccccc1CN1CCN(Cc2ccccc2C(F)(F)F)CC1	MITF inh 79.9 | MITF confirm inactive | AS interf ctr inactive
Cc1cc(-c2cnc(N3CCCC3)nc2C2CCCN(Cc3ccnn3C)C2)on1 (stereo not given)	none
OC(CNC1CC1)COCc1ccccc1F (stereo not given)	MITF inh 59 | MITF confirm inactive | AS interf ctr inactive
C=CCCC(=O)NCCN1Cc2ccccc2OC(CCCC)C1 (stereo not given)	none
O=C(N/N=C/c1cccc2cccnc12)c1ccc(Cl)cc1	none
CC(C)(C)C(=O)COC(=O)[C@@H]1CC(O)CN1S(=O)(=O)c1ccc(F)cc1 (stereo not given in full)	MITF inh 59.8 | MITF confirm inactive | AS interf ctr inactive
CCOC(=O)N1CCc2c(sc(NC(=O)C(C)(C)C)c2C(N)=O)C1	none
CCN(CC)c1ccc(C2Nc3ccccc3NC3=C2C(=O)CC(c2ccccc2)C3)cc1 (stereo not given)	none
O=C1C(=O)N(CCBr)C(c2ccccc2)/C1=C(\O)c1ccccc1 (stereo not given)	MITF inh 59.1 | MITF confirm inactive | AS interf ctr inactive
COc1cccc(C2C3=C(CC(C)(C)CC3=O)Nc3nc(C(F)(F)F)nn32)c1OC (stereo not given)	none
OC1CCN(c2cc(-c3ccc(F)cc3)nc(-c3ccccn3)n2)CC1	none
Clc1cc2c(c3ncccc13)OCN(Cc1cccnc1)C2	TEAD-YAP block 84, MITF inh 94 | MITF confirm 96 | AS interf ctr 100
OCc1cn(-c2ccccc2)nc1-c1ccc2c(c1)OCCO2	none
Cc1ccnc2nc(C(=O)Nc3nc(-c4ccccn4)cs3)nn12	MITF inh 65.4 | MITF confirm 58.8 | AS interf ctr 79.1
CCCS(=O)(=O)N1CCN(Cc2ccc(OC)c(OC)c2OC)CC1	MITF inh 52 | MITF confirm inactive | AS interf ctr inactive
CCOC(=O)C1=C(C)OC(N)=C(C#N)C1c1ccc(OC)c(OC)c1 (stereo not given)	none
CC1CN(CCOc2cccc3ccccc23)CC(C)O1 (stereo not given)	MITF inh 57.5 | MITF confirm inactive | AS interf ctr inactive
COc1ccc(C(=O)Nc2ccc(C)c([N+](=O)[O-])c2)cc1OC	none
CCn1nnc(NC(=O)c2ccccc2)n1	MITF inh 57.9 | MITF confirm inactive | AS interf ctr inactive
Cc1ccc(NC(=O)N2CCC(C(N)=O)(N3CCCCC3)CC2)cc1	none
O=C(CCCn1c(SCc2nc3ccccc3[nH]2)nc2ccsc2c1=O)NCCc1ccccc1	none
CSc1ncc(Cl)c(C(=O)N2CCN(C)CC2)n1	none
COCCNc1ccc2ncc(-c3cccc(C(N)=O)c3)n2n1	none
COc1ccc(/C=C2/NC(=O)NC2=O)cc1I	none
O=[N+]([O-])c1ccc(OCc2ccccc2Cl)cc1	none
O=C(CNCc1ccccc1Cl)Nc1ccccc1N1CCOCC1	MITF inh 62 | MITF confirm inactive | AS interf ctr inactive
COc1cccc(C2CC(c3cccs3)=NN2C(=O)CSc2nnc(CNC(=O)c3ccccc3)n2-c2ccccc2)c1OC (stereo not given)	MITF inh 70 | MITF confirm inactive | AS interf ctr inactive
CCOc1ccccc1C1CC(=O)NC2=C1C(=O)CC(c1cccs1)C2 (stereo not given)	none
CCCS(=O)(=O)N1CCN(Cc2nc3ccccc3[nH]2)CC1	MITF inh 67 | MITF confirm inactive | AS interf ctr inactive
CCC(C)c1c(O)nc(SCC(=O)NC(C)(C)C)[nH]c1=O (stereo not given)	none
Cc1cccc(OCC(O)CNCCCn2ccnc2)c1 (stereo not given)	MITF inh 65 | MITF confirm inactive | AS interf ctr inactive
O=C(C1CCCN1S(=O)(=O)c1cccc2cccnc12)N1CCc2ccccc21 (stereo not given)	MITF inh 73 | MITF confirm inactive | AS interf ctr inactive
CC1(C)COC(c2cccn2Cc2ccccc2)=N1	none

High-throughput results as filed in PubChem.
